Measurements reported in PubChem BioAssay AID2315 (National Center for Advancing Translational Sciences (NCATS), 2010).
Screen size: about 290,000 compounds; about 27,000 (9.3%) were called active. Only a selection was taken, and actives are over-represented in it overall. Unmarked numbers belong to inactive results. Cut-off read from the data, not from the text of the source: active = inhibition mostly above about 28% (no sharp cut-off); inactive = mostly below about 43%.

Assay: A qHTS for Small Molecule Inhibitors of Shiga Toxin; note: 0% is about no effect
Conditions: Vero cells, Shiga toxin protein synthesis inhibition reporter; at 38.7 µM, stronger effect = higher value

SMILES | inhibition
CCOC(=O)C1CCN(C(=O)Cn2nc(C)c3c(C)n(-c4ccccc4)nc3c2=O)CC1 | -6.47%
O=C(Nc1nnc(-c2ccc(F)cc2)s1)c1c(F)cccc1Cl | 3.43%
COc1ccc(C(=O)CN(C(=O)c2ccc(Cl)cc2)N2C(=O)c3ccccc3C2=O)cc1 | -9%
CC(C)C[C@H](NC(=O)C1CCC(CNC(=O)[C@@H]2CCCN2C(=O)OC(C)(C)C)CC1)C(=O)O (some centres undefined) | -6.01%
Cc1ccc(OCC(=O)c2cc(C)n(Cc3ccco3)c2C)c([N+](=O)[O-])n1 | 50.3% (active)
Cc1cc(C)cc(NC(=O)N(C)Cc2ccccc2)c1 | 13.5%
Cc1ccc(C(=O)c2ccc(N3CCN(C)CC3)c([N+](=O)[O-])c2)cc1 | 76.3% (active)
CCOc1nc(-c2ccc(OC)cc2)ccc1-c1noc(-c2cc(OC)c(OC)c(OC)c2)n1 | 11.8%
CSc1nnc(NC(=O)c2nc(S(=O)(=O)Cc3ccc(C)cc3)ncc2Cl)s1 | 85.5% (active)
COc1ccc(OCCCn2cccc2/C=C2/C(=N)N3OC(C)=CC3=NC2=O)cc1 | 47.7% (active)
COc1ccccc1Nc1ncnc2c1oc1ccccc12 | 53.4% (active)
O=C(Nc1cc2ccccc2oc1=O)C1CCCCC1 | 55.5% (active)
COC(=O)C1=CN(c2ccc(F)c(F)c2)C=C(C(=O)OC)C1c1ccc([N+](=O)[O-])cc1 | 3.77%
N#C/C(=C1\CCCN1)c1nc(-c2ccccc2)cs1 | 76.5% (active)
CN(C)c1ccc(/C=C/C(=O)c2ccc(O)cc2)cc1[N+](=O)[O-] | 48.8% (active)
CCc1ccc(NC(=O)CN2C(=O)COc3ccc(S(=O)(=O)N4CCCC4)cc32)cc1 | -5.17%
Cn1c(=NC(=O)C2CC2)sc2cc(F)cc(F)c21 | -1.62%
CN(C)c1ccnc2sc3c(=O)n(Cc4ccccc4)cnc3c12 | -12.3%
CC1CCN(c2c(NCc3ccc(C(=O)NCc4ccccc4)cc3)c(=O)c2=O)CC1 | -6.77%
CC(=O)Nc1ccc(NC(=O)CN2C(=O)COc3ccc(S(=O)(=O)N4CCCCC4)cc32)cc1 | -6%

SMILES | inhibition
CCc1ccc2nc(N(CCCN(C)C)C(=O)c3ccc4c(c3)OCCO4)sc2c1 | -6.1%
Cc1ccc(C(C(=O)NCC2CCCO2)N(C(=O)c2snc(C(N)=O)c2N)c2ccc(C(C)C)cc2)o1 (centres undefined) | 3.97%
CC(C)(C)NS(=O)(=O)c1ccc(NC(=O)NC2CCCCC2)cc1 | 56.6%
O=C(NCC(=O)N1CCN(c2ccccc2O)CC1)c1ccc2ccccc2c1 | 22.1%
COc1ccc(CNS(=O)(=O)c2ccc(NC(=O)N3CCCCC3)cc2)cc1 | 1.93%
Cc1ccc(NC(=O)NC(=O)N(C2CCCCC2)S(=O)(=O)c2ccccc2)cc1 | 0% (active)
O=C1NC(c2ccccc2)Oc2ccccc21 (centres undefined) | -5.27%
CC(Sc1cccc[n+]1[O-])C(=O)Nc1cccc(S(=O)(=O)N2CCOCC2)c1 (centres undefined) | -6.74%
COc1cc(C2/C(=C(\O)c3ccc4c(c3)CC(C)O4)C(=O)C(=O)N2c2nnc(C)s2)cc(OC)c1OC (centres undefined) | -6.77%
O=C(COc1ccc([N+](=O)[O-])cc1)Nc1cccc(C(=O)Nc2ccccc2C(=O)O)c1 | -17.8%
COc1cccc(-c2nnc(N(C)C(=O)c3ccno3)s2)c1 | 30.2%
COc1cccc2sc(Nc3nc(C)c(C(C)=O)s3)nc12 | 29.8%
Cc1cccc(C(=O)N2CCCC(Nc3ccc(C(C)C)cc3)C2)n1 (centres undefined) | 19.6%
CCOc1ccc(/C(O)=C2\C(=O)C(=O)N(c3ccc(OC)cc3)C2c2ccccc2[N+](=O)[O-])cc1 (centres undefined) | 26.8% (active)
C=CCN(C(=O)Cn1ncc2c1-c1cc(C)ccc1OC2)c1ccccc1 | -10.9%
COc1cc(C(=O)NCc2nnc(SCC(=O)c3ccc(Cl)cc3)o2)cc(OC)c1OC | -10.7%
C/C(=N\NC(=O)c1ccccc1F)c1ccccn1 | 61.3% (active)
Cc1ccc2nc(SCC(=O)NC3CCCC3)[nH]c2c1 | -2.14%
O=C(N/C(=C\c1ccc([N+](=O)[O-])cc1)C(=O)N1CCOCC1)c1cccc(Br)c1 | -35.2%
CN(CC(=O)Nc1ccc(F)cc1)C(=O)c1ccc(-c2ccc(Cl)cc2)o1 | 5.28%

SMILES | inhibition
O=C(Nc1nc(-c2ccc(-c3ccccc3)cc2)cs1)c1cnccn1 | 34.8% (active)
CN(C)/C=C(/C(=O)c1ccccc1)S(=O)(=O)c1ccc(Cl)cc1 | 13.2%
COC(=O)C(C)n1cnc2c(nnn2-c2ccc(F)cc2)c1=O (centres undefined) | 8.93%
CCOC(=O)C1CCN(S(=O)(=O)c2c(C)noc2C)CC1 | 30.7%
CN(C)c1ccc(-n2cccc2/C=C2/SC(=Nc3ccc(F)cc3)NC2=O)cc1 | -12.2%
COc1ccc(C2NC(=O)C(=O)/C2=C(\O)c2ccc(Cl)cc2)cc1OC (centres undefined) | -18%
CC(C)N(Cc1nc(-c2ccc3c(c2)OCO3)no1)CC1CCC(=O)N1 (centres undefined) | -4.06%
O=C(CCc1ccccc1)Nc1cccc(-c2nnc(-c3ccco3)o2)c1 | 19.4%
NC(=O)C1CCN(C(=O)/C(=C/c2ccco2)NC(=O)c2ccccc2)CC1 | -19%
N#C/C(=C\c1cccnc1)C(=O)Nc1ccc(SC(F)F)cc1 | 36.4%
COc1ccc(-c2c3c(=O)n(C)c(=O)n(C)c3cn2-c2cccc(OC)c2)cc1 | 4.73%
CCn1cc(/C=C(\NC(=O)c2cc(OC)c(OC)c(OC)c2)C(=O)N2CCN(C)CC2)c2ccccc21 | -5.81%
C#CCOc1ccc(/C=C2/C(=O)ON=C2C)cc1OCC | 13.8%
O=C(NCc1ccccc1Cl)c1csc2c1CCCCC2 | 11.2%
Cc1cc(C(=O)Nc2c(C)n(C)n(-c3ccccc3)c2=O)cs1 | -6.98%
CCOc1ccc(-n2c(SCC(=O)Nc3ccc(OC)cc3)nc3sc4c(c3c2=O)CCN(C)C4)cc1 | 4.16%
Cc1noc(NS(=O)(=O)c2ccc(NC(=O)C34CCC(CC3)C4)cc2)c1C | 0.59%
COc1ccc(C(CCN2CCOCC2)c2c(OC)cc(OC)c3c2OC(=O)CC3c2ccc(OC)cc2)cc1 (centres undefined) | -0.588%
COc1cccc(C(=O)NCCSc2ccc(Br)cc2)c1 | 0.537%
